The panel holds about 83,000 compounds, 20% with a hit somewhere; the sample as a whole holds those more often.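 Plates (96-well) were seeded with cells, treated with compound at one concentration, and incubated for 48 hours before percent growth was determined.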 A number with no mark means an inactive call. Activity calls are given as the source filed them. The calls were made as follows: active = growth percent below 10; inactive = the rest.

These results are taken from PubChem BioAssay (NCI).

Among the test systems are HCT-15 colon; HT29 colon; SNB-75 CNS; SNB-19 CNS; U251 CNS; PC-3 prostate; SK-MEL-5 melanoma; UACC-62 melanoma; LOX IMVI melanoma; SK-MEL-28 melanoma; SK-MEL-2 melanoma; EKVX NSCLC; SN12C renal; UO-31 renal; TK-10 renal; ACHN renal; CAKI-1 renal; A498 renal; CCRF-CEM leukemia; MOLT-4 leukemia.
Common to all, as to test: NCI-60 one-dose screen, 48 h (100 = growth as untreated, 0 = no growth, -100 = all killed)
Common to all, as to details: 10 µM unless noted

Turning to `O=C1NC(=S)NC(=O)C1=Cc1cn(Cc2ccccn2)c2ccccc12`, the growth in the assay with HCT-15 colon is 42.9%; with HT29 colon it was 72.2%; in the assay on SNB-75 CNS, 52.8%; with SNB-19 CNS it was 53.4%; in the assay with U251 CNS, 31.5%; with PC-3 prostate it was 47.5%. Moreover, the growth is 73.6% in the assay on SK-MEL-5 melanoma; 70.5% with UACC-62 melanoma; 27.1% with LOX IMVI melanoma; 73.4% in the assay with SK-MEL-28 melanoma; 89.7% in the assay with SK-MEL-2 melanoma; 84.7% in the assay on EKVX NSCLC. For the same compound, the growth in the assay on SN12C renal is 66.6%; with UO-31 renal, 59.2%; in the assay on TK-10 renal it was 72.7%; with ACHN renal, 82.2%; in the assay with CAKI-1 renal, 7.91% (active); in the assay with A498 renal, -86.4% (active). Moreover, the figures for the growth in the assay on CCRF-CEM leukemia and in the assay with MOLT-4 leukemia were 31.3% and 66%, respectively.

As to `O=C1Nc2c(ccc(Cl)c2Cl)/C1=C/c1ccccn1`, the growth in the assay on HCT-15 colon is 70.9%; in the assay on HT29 colon, 78.5%; with SNB-75 CNS, 84.6%; in the assay on SNB-19 CNS it was 84.5%; with U251 CNS, 85%; in the assay on PC-3 prostate, 75.2%. The growth with SK-MEL-5 melanoma was 83.1%; in the assay with UACC-62 melanoma, 70.5%; in the assay with LOX IMVI melanoma, 43.9%; in the assay on SK-MEL-28 melanoma, 105%; in the assay with SK-MEL-2 melanoma it was 104%; in the assay with EKVX NSCLC, 62.3%. Also, the growth in the assay with SN12C renal is 97%; in the assay with UO-31 renal, 73.3%; in the assay with TK-10 renal it was 120%; in the assay on ACHN renal it was 72.6%; with CAKI-1 renal, -1.32% (active); in the assay on A498 renal it was 110%. Besides, the growth in the assay on CCRF-CEM leukemia was 23.2%.

For the compound `COc1ccc(NC(=O)c2sc3nc(C)c(C(=O)CCc4cccc(OC)c4)cc3c2N)cc1`, the growth in the assay with HCT-15 colon was 46.7%; in the assay on HT29 colon, 67.4%; in the assay on SNB-75 CNS, 65.7%; with SNB-19 CNS, 73.5%; in the assay on U251 CNS it was 78.3%; with PC-3 prostate, 79.5%. For the same compound, the growth in the assay on SK-MEL-5 melanoma is 61.9%; with UACC-62 melanoma, 63.7%; in the assay on LOX IMVI melanoma, 75.4%; in the assay with SK-MEL-28 melanoma, 83%; in the assay on SK-MEL-2 melanoma, 53.2%; in the assay with EKVX NSCLC, 82.8%. Further, the growth with SN12C renal is 73%; with UO-31 renal, 51%; with TK-10 renal, 85.4%; with ACHN renal, 95.2%; in the assay on CAKI-1 renal, 71%; in the assay with A498 renal, 19.2%. For the same compound, the results for the growth in the assay with CCRF-CEM leukemia and in the assay with MOLT-4 leukemia were 65.4% and 48.1%, respectively.

As for `COc1cc(NCC(O)CN(CC(C)C)C2CCCC2)c2ncccc2c1` (stereo not drawn), the growth with HCT-15 colon is 84.2%; with HT29 colon it was 78.3%; in the assay with SNB-75 CNS, 103%; in the assay with SNB-19 CNS it was 101%; in the assay on U251 CNS it was 79.9%; with PC-3 prostate, 68.8%. Also, the growth in the assay on SK-MEL-5 melanoma was 93.1%; with UACC-62 melanoma, 98.9%; in the assay on LOX IMVI melanoma, 82.7%; in the assay on SK-MEL-28 melanoma, 103%; in the assay with SK-MEL-2 melanoma, 98.3%; with EKVX NSCLC, 83.2%. The growth in the assay on SN12C renal was 86.4%; in the assay with UO-31 renal it was 71.7%; with TK-10 renal, 110%; with ACHN renal, 80.2%; in the assay with CAKI-1 renal it was 94.6%; in the assay with A498 renal it was 71.5%. Further, the growth in the assay on CCRF-CEM leukemia is 114%.

`Cc1ccc(C2CC(c3cccc(Nc4ccncc4)c3)=NN2c2ccc(Cl)cc2)cc1` (stereo not drawn): the growth with HCT-15 colon was -88.2% (active); in the assay with HT29 colon, -58% (active); in the assay with SNB-75 CNS it was -89.9% (active); in the assay with SNB-19 CNS, -90.2% (active); with U251 CNS, -52.2% (active); with PC-3 prostate it was -83.4% (active). Besides, the growth with SK-MEL-5 melanoma was -93% (active); in the assay with UACC-62 melanoma, -98.3% (active); in the assay with LOX IMVI melanoma, -96.5% (active); in the assay on SK-MEL-28 melanoma it was -97.7% (active); with SK-MEL-2 melanoma, -74.8% (active); in the assay with EKVX NSCLC, -85.1% (active). The growth is -95.8% (active) in the assay on SN12C renal; -99.4% (active) in the assay with UO-31 renal; -80.9% (active) in the assay on TK-10 renal; -100% (active) in the assay on ACHN renal; -94.7% (active) in the assay on CAKI-1 renal; -93.8% (active) in the assay with A498 renal. Further, the growth was -30.8% (active) in the assay with CCRF-CEM leukemia and -32.8% (active) in the assay on MOLT-4 leukemia.

`COc1ccc(-c2nc(SCC(C)C)nc(N/N=C(/C)c3ccc(OC)c(OC)c3)c2C#N)cc1`: the growth with HCT-15 colon is 79.8%; in the assay with HT29 colon, 90.4%; with SNB-75 CNS it was 80.2%; with SNB-19 CNS, 78.2%; with U251 CNS, 89.6%; in the assay on PC-3 prostate, 52.5%. In addition, the growth in the assay with SK-MEL-5 melanoma is 74.6%; in the assay on UACC-62 melanoma, 81.2%; with LOX IMVI melanoma, 84.3%; with SK-MEL-28 melanoma, 84.5%; in the assay on SK-MEL-2 melanoma, 103%; in the assay with EKVX NSCLC, 89.5%. Also, the growth with SN12C renal was 76.1%; with UO-31 renal, 54.4%; with TK-10 renal it was 101%; with ACHN renal, 90.5%; in the assay with CAKI-1 renal it was 86%; with A498 renal it was 67.9%. Also, the growth in the assay on CCRF-CEM leukemia was 70.3%; with MOLT-4 leukemia, 55.3%.

With `CN(C)C(=O)OCc1nc2c(N3CCOCC3)nc(-c3ccccc3)nc2n1C`, the growth in the assay with HCT-15 colon is -38.6% (active); in the assay on HT29 colon, -53.7% (active); with SNB-75 CNS, -87.2% (active); in the assay on SNB-19 CNS, 13.9%; in the assay with U251 CNS it was -57.2% (active); with PC-3 prostate, -65.2% (active). Also, the growth in the assay with SK-MEL-5 melanoma was -95.7% (active); with UACC-62 melanoma, -92% (active); in the assay with LOX IMVI melanoma it was -84.7% (active); in the assay on SK-MEL-28 melanoma it was -95.4% (active); in the assay on SK-MEL-2 melanoma, -73.5% (active); in the assay on EKVX NSCLC, -56.8% (active). The growth in the assay on SN12C renal is -90.7% (active); in the assay with UO-31 renal, -100% (active); with TK-10 renal, -77.7% (active); in the assay on ACHN renal, -99.8% (active); with CAKI-1 renal, -91.7% (active); in the assay on A498 renal, -32.3% (active). The results for the growth with CCRF-CEM leukemia and in the assay on MOLT-4 leukemia were -12% (active) and -3.34% (active), respectively.

As to `CCn1cc(C2NC(=O)c3ccccc3N2)c2cccc(C)c21` (stereo not drawn), the growth is 18.6% with HCT-15 colon; -22.9% (active) in the assay with HT29 colon; -26.9% (active) in the assay on SNB-75 CNS; 32.9% in the assay with SNB-19 CNS; 3.94% (active) with U251 CNS; 22% in the assay with PC-3 prostate. Besides, the growth with SK-MEL-5 melanoma was 16.8%; with UACC-62 melanoma it was 27.6%; in the assay with LOX IMVI melanoma, 29.2%; in the assay with SK-MEL-28 melanoma, 56.5%; with SK-MEL-2 melanoma, 2.54% (active); in the assay on EKVX NSCLC, 29.4%. For the same compound, the growth in the assay on SN12C renal is 23.9%; in the assay on UO-31 renal it was 38.7%; with TK-10 renal, 33.6%; with ACHN renal, 26.8%; in the assay on CAKI-1 renal, 32.6%; with A498 renal, -17.4% (active). Further, the values for the growth in the assay with CCRF-CEM leukemia and in the assay on MOLT-4 leukemia were -3.39% (active) and 10.9%, respectively.
